Screening results as filed in PubChem BioAssay.
Hits are enriched below; roughly 2.4% of the tested compounds scored in any of these assays.
D2 antag – antagonizes the human D2 dopamine receptor; P14416; HEK293 TREx D2 cells, calcium flux, dopamine EC80; inhibition, % at 10 µM; 340,000 compounds, 2% hits; AID 485344; in the data active = inhibition above about 30%; inactive = below that, where a call was filed; note: 0% is about no effect
Target sequence (P14416 whole entry, looked up): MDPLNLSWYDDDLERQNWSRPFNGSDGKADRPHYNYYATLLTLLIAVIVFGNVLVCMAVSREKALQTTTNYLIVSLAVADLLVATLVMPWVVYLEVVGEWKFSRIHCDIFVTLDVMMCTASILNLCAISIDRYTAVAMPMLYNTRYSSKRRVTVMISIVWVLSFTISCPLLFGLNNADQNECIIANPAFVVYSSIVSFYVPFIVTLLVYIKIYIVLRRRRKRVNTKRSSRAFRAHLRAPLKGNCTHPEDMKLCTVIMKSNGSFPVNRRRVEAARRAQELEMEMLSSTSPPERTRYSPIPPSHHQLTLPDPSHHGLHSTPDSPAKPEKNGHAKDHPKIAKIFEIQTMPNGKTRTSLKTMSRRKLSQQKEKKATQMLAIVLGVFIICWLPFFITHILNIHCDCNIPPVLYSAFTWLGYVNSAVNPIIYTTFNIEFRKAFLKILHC
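Antagonism is scored as inhibition of an EC80 dopamine-evoked calcium signal in a force-coupled, tetracycline-inducible HEK293 T-REx D2 line, with compound present 180 s before agonist.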
D2 PAM-1 – human D2 receptor positive allosteric modulation; P14416; DiscoveRx D2 beta-arrestin cells, luminescence, 90 min; 100% = 57 uM dopamine signal; potentiation, % (concentration not given with the values); 360,000 compounds, 0.23% hits; AID 624464; in the data active = potentiation above about 50%; inconclusive = mostly about 30% to 49%
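D2 cells co-treated with compound plus 50 nM dopamine (EC20) for 90 min at 37 deg C to detect potentiation. Beta-arrestin recruitment was read as enzyme-fragment luminescence after 1 h at ambient temperature. Full response was set by 57 uM dopamine.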
D2 PAM-2 – D2 dopamine receptor (human) potentiation; P14416; HEK293 T-REx D2, calcium flux, EC20 dopamine potentiation; potentiation, % at 10 µM; 340,000 compounds, 0.34% hits; AID 485347;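 active = potentiation over 3 SD above the plate norm, cut at about 30% in these data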; note: 0% is about no effect
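Tetracycline-induced HEK293 T-REx cells force-coupled to calcium signalling expressed D2; compounds were pin-added after a 10 s baseline, read kinetically 180 s, then an EC20 dopamine challenge followed with a further 180 s calcium read.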
D2 ag-1 – activates the human D2 dopamine receptor | P14416 | DiscoveRx PathHunter D2 beta-arrestin, luminescence, 90 min; 100% = 57 uM dopamine signal | AID 624465 | activation, % (concentration not given with the values) | 360,000 compounds, 0.084% hits; in the data active = activation above about 40%; inconclusive = between about 15% and that limit
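DiscoveRx PathHunter D2 beta-arrestin cells (2,100/well) attached overnight, then compound-stimulated 90 min at 37 C in HBSS/10 mM HEPES/0.1% Tween-20 buffer; beta-galactosidase complementation read by luminescence after 1 h at ambient temperature. Dopamine 57 uM final (EC100) as control.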
D2 ag-2 – agonists of human D2 dopamine receptor; activation, % at 2 µM; 340,000 compounds, 0.53% hits; P14416; HEK293 T-REx D2 cells, calcium flux agonist mode;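 active = activation over 3 SD above normal in the single-dose calcium agonist read, cut at about 30% in these data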; note: 0% is about no effect
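Agonism is scored from calcium flux in a force-coupled, inducible HEK293 cell line expressing D2, read kinetically for 180 s after compound addition against dopamine controls.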
An asterisk follows results filed as active; ? = inconclusive; · = not tested or not shown.

SMILES	D2 antag	D2 PAM-1	D2 PAM-2	D2 ag-1	D2 ag-2
Cc1nn(-c2ccc(N3CCCC3)nn2)c(C)c1CCC(=O)NCc1ccc(F)cc1	·	·	-5	·	0
COc1c(C)cccc1C(=O)Nc1ccc(-c2nc3ccccc3s2)c(Cl)c1	·	·	4	·	·
Cc1ccc(NC(=O)CSc2nccn2-c2ccccc2)cc1	·	·	-1	·	-1
Cc1nn(C)c(C)c1S(=O)(=O)N1CCC(C(=O)NCCC2=CCCCC2)CC1	30*	-9	-7	-2	-1
COc1cccc(CNC(=O)c2cc(C)nc3c2c(C)nn3-c2cccc(F)c2)c1	·	·	6	·	-4
O=C1CSC(c2cccnc2)N1CCc1ccccn1 (stereo not given)	55*	-10	-3	-5	-2
Cc1c(Cl)c([N+](=O)[O-])nn1CC(=O)NCc1ccco1	42*	-11	-4	-2	1
CC(C)Sc1n[nH]c2nc3c(c(=O)n12)C1(CCCC1)Cc1ccccc1-3	55*	·	-5	·	0
COc1ccc(C(=O)Nc2ccc(-c3nc4ncccc4o3)cc2C)cc1Br	·	·	-5	·	·
CCOC(=O)C1(c2csc(N)n2)COC(=O)C1 (stereo not given)	44*	3	2	-4	1
N/C(=N\OC(=O)c1ccc([N+](=O)[O-])cc1Cl)c1ccccn1	0	17	-2	?	1
CCOC(=O)C1CCN(C(=O)c2nn(-c3ccc(C)cc3)c(=O)n(C)c2=O)CC1	·	·	-1	·	-1
Cc1ccc(CN(Cc2cccn2-c2nnc(N3CCCC3=O)s2)C(=O)Nc2ccccc2Cl)cc1	·	·	-16	·	1
CC(OC(=O)c1ccc(NC(=O)CC#N)cc1)C(=O)NCCC1=CCCCC1 (stereo not given)	38*	4	-3	0	0
O=C1CN(C(=O)c2ccc(S(=O)(=O)N3CCCC3)cc2)C(c2ccc(F)cc2)c2cc(F)ccc2N1 (stereo not given)	·	·	2	·	2
Cn1c(=O)c2c(nc(-n3ccnc3)n2Cc2ccc([N+](=O)[O-])cc2)n(C)c1=O	31*	-14	-1	-3	0
O=S(=O)(c1ccccc1)N1N=C(c2cccs2)CC1c1ccc(Br)cc1 (stereo not given)	13	-14	35*	-1	0
COC(=O)c1ccccc1NC(=O)c1ccc2nc(Cc3ccccc3)oc2c1	·	·	3	·	0
O=C(CN1CCN(c2ccccc2F)CC1)c1c[nH]c2ccccc12	20	-40	-17	0	0
CCOc1ccc(NC(=O)CC2C(=O)OCCN2CC)cc1 (stereo not given)	·	·	17	·	-1
CCN1CCc2nc(NC(=O)c3ccccc3)sc2C1	-25	7	15	-4	1
CC1CCC2(CC1)NC(=O)N(CC(=O)Nc1sc3c(c1C(N)=O)CCC3)C2=O (stereo not given)	38*	-8	-1	5	1
O=C(Nc1cc(-c2nc3cc(Cl)ccc3o2)ccc1Cl)c1cccc2ccccc12	·	·	5	·	0
C=CCNC(=O)c1cccc(NS(=O)(=O)c2ccc(Cl)cc2)c1	-4	-7	-26	-1	0
O=C(CNC(=O)c1ccco1)OCc1c(F)cccc1Cl	-26	-1	41*	0	0
SMILES	D2 antag	D2 PAM-1	D2 PAM-2	D2 ag-1	D2 ag-2
Cc1cccc(NC(=O)C(=O)NCC(c2cccnc2)N2CCc3ccccc3C2)c1C (stereo not given)	·	·	8	·	-2
Cc1cc2oc(=O)cc(CN3CCN(S(=O)(=O)/C=C/c4ccccc4)CC3)c2cc1C	-4	-9	-17	0	36*
CCn1c(CNC(=O)C23CC4CC(CC(C4)C2)C3)nnc1SCC(=O)Nc1ccc(F)cc1	·	·	14	·	0
O=C(NC1CC1)c1cc2c(s1)-c1ccccc1OC2	34*	-11	-11	-1	-1
CC(=O)CC(c1ccccc1)S(=O)(=O)c1ccc([N+](=O)[O-])cc1 (stereo not given)	70*	-5	-6	-6	1
COc1cccc(CNC(=O)CCC2CCCN(C/C=C/c3ccccc3OC)C2)c1 (stereo not given)	32*	-32	-17	-2	1
CCn1cc(S(=O)(=O)c2ccccc2)c(=O)c2cc(F)c(N3CCN(c4ccccc4)CC3)cc21	·	·	-8	·	0
COc1ccc(OC)c(NC(=O)c2c(NCc3ccc(OC)c(OC)c3)sc3c2CCC(C)C3)c1 (stereo not given)	·	·	-6	·	1
COc1cc(C)c(Cl)c(C)c1S(=O)(=O)NCc1cccnc1	-22	-7	32*	1	1
CCOC(=O)c1ccccc1NC(=O)Cn1cc(C(=O)c2cccc(OC)c2)c(=O)c2ccc(C)nc21	·	·	0	·	0
O=C(COC(=O)c1ccc(S(=O)(=O)NCc2ccco2)cc1)NCc1ccc(F)cc1	-11	-1	64*	4	0
Nc1nonc1-c1nc2ccccc2n1Cc1cccc(Cl)c1	·	·	-5	·	1
COc1ccc(CCC(=O)NCc2nc3cccnc3n2Cc2ccccc2)cc1	·	·	15	·	0
CC(NC(=O)COc1ccccc1)C(=O)N1CCN(c2ccccc2)CC1 (stereo not given)	7	-14	8	-7	0
Cc1cc(C)c(S(=O)(=O)N2CCN(C(=O)N3CCCCC3)CC2)c(C)c1	0	1	7	-3	0
O=C(NCC1CCCO1)c1ccc(NC(=O)c2cccc(Br)c2)cc1 (stereo not given)	·	94*	·	6	·
CCCCc1nnc(SCc2cc(=O)c3cc(F)ccc3[nH]2)n1C	·	·	2	·	-1
COc1ccccc1CCNC(=O)C(=O)NCC1OCCN1S(=O)(=O)c1ccc(Cl)cc1 (stereo not given)	36*	-5	-3	-3	1
Cc1c(Cl)cccc1-c1ccc(CNCCSc2nnnn2-c2ccccc2)o1	·	·	-28	·	0
Cc1ccc(N(C(=O)c2snc(C(N)=O)c2N)C(C(=O)NC2CCCC2)c2ccncc2)cc1 (stereo not given)	105*	-1	-21	-2	0
COc1ccc(Cl)cc1C(=O)NCCN(C)C	33*	-26	-19	-2	0
CCN(CC)CCn1c(NCc2cccc(OC)c2)nc2ccccc21	44*	-39	-19	-6	0
CN(C)CCC=C1c2ccccc2CCc2ccccc21	64*	-36	-29	-4	0
COCCCNCCCCOc1ccc(Br)cc1Cl	65*	-36	-27	-4	1
CC(=O)Nc1sc(/C(C#N)=C\c2cccc(Cl)c2)nc1-c1ccc(C)cc1	30*	6	-14	0	61*
CCOc1cc(CNc2ccc(N3CCN(C(C)=O)CC3)cc2)cc(Br)c1OC	-13	74*	15	13	1
COc1ccc(C2(CNC(=O)C(=O)Nc3ccc(C)c(Cl)c3)CCCC2)cc1OC	·	·	0	·	2
CC1CCCCN1C(=O)NC12CC3CC(CC(C3)C1)C2 (stereo not given)	34*	2	-1	3	0
COc1ccc(C)cc1NC(=O)NCCC1=CCCCC1	86*	-22	-30	-3	-1
